The full ranking holds about 9,900 sequences; the median of “r (bound/input frequency ratio)” is about 0.7, and the highest 2% start at about 6.5. This excerpt belongs to a sample that is enriched for the highest values.
B1: ENSMUSG00000061578.87|Ksr2 (ssRNA)
RNA: GGGAGUUCUACAGUCCGACGAUCGCUUCGAUAUCCGCAUGCUAGGGUUAAACUUGCAAACAUCUGAUUUUAGAGGUCCCAUUCCAAGAUGGAAGUCACCGGUUGCCGCUGAGCACACAAUUCUGAAGGACAGUAGGCAGUCCUGCAGGUCUUUUUUAGCACAGGGCCUCUCUGGGGACCAGUCCCUGGCCUUCACCCUUCUCCCAUUUUGUAAGAACACUGUUCUAACUCACCUCAUGCCCACGCUACCCUGGGCAACUGGAGAACACCAUAGCGUUUCAGCUGAUGUGACAUUUGGUGUGACCUCUUGCGGUCGCACUAGUGUGGAAUUCUCGGGUGUCAAGG
B2: ENSMUSG00000058297.287|Spock2|119:124 (ssRNA)
RNA: GGGAGUUCUACAGUCCGACGAUCGCUUCGAUAUCCGCAUGCUAAGAGAGAGAGAGAGAGAGAGAGAGAGAGAGAGAGAGAAAGAGAGAGAGAAUGAGAGAGAAUGAGAGAGAGAAUACCCGAGGGCCACCCUGAUGCCCAGGAAGAGUGAGGGCAGCCCCCACACACGUGGAAGAGGCUGGGCAGCUAGCUACUGGGGACCUUGUGCUGAGGCUUCCAGGACAAAGCCCCAGUCUGGCUCUCCCCCAGCCUCUCAGGGGCACUGGCUGGUCACAUCCACUGAGUAUUGAUCGGUUGGACUUUACUCUUGCGGUCGCACUAGUGUGGAAUUCUCGGGUGUCAAGG
B3: ENSMUSG00000058297.296|Spock2|65:70 (ssRNA)
RNA: GGGAGUUCUACAGUCCGACGAUCGCUUCGAUAUCCGCAUGCUAAGAGAAUGAGAGAGAGAAUACCCGAGGGCCACCCUGAUGCCCAGGAAGAGUGAGGGCAGCCCCCACACACGUGGAAGAGGCUGGGCAGCUAGCUACUGGGGACCUUGUGCUGAGGCUUCCAGGACAAAGCCCCAGUCUGGCUCUCCCCCAGCCUCUCAGGGGCACUGGCUGGUCACAUCCACUGAGUAUUGAUCGGUUGGACUUUAGGGAAGAGCCUCCUCCUUCCCAUUCCUUUCUGCCACCCUGGAAUGGCCACCUUACUCUUGCGGUCGCACUAGUGUGGAAUUCUCGGGUGUCAAGG
B4: ENSMUSG00000058297.288|Spock2|113:118 (ssRNA)
RNA: GGGAGUUCUACAGUCCGACGAUCGCUUCGAUAUCCGCAUGCUAAGAGAGAGAGAGAGAGAGAGAGAGAGAGAGAAAGAGAGAGAGAAUGAGAGAGAAUGAGAGAGAGAAUACCCGAGGGCCACCCUGAUGCCCAGGAAGAGUGAGGGCAGCCCCCACACACGUGGAAGAGGCUGGGCAGCUAGCUACUGGGGACCUUGUGCUGAGGCUUCCAGGACAAAGCCCCAGUCUGGCUCUCCCCCAGCCUCUCAGGGGCACUGGCUGGUCACAUCCACUGAGUAUUGAUCGGUUGGACUUUAGGGAAGCUCUUGCGGUCGCACUAGUGUGGAAUUCUCGGGUGUCAAGG
B5: ENSMUSG00000058297.293|Spock2|83:88 (ssRNA)
RNA: GGGAGUUCUACAGUCCGACGAUCGCUUCGAUAUCCGCAUGCUAAAAGAGAGAGAGAAUGAGAGAGAAUGAGAGAGAGAAUACCCGAGGGCCACCCUGAUGCCCAGGAAGAGUGAGGGCAGCCCCCACACACGUGGAAGAGGCUGGGCAGCUAGCUACUGGGGACCUUGUGCUGAGGCUUCCAGGACAAAGCCCCAGUCUGGCUCUCCCCCAGCCUCUCAGGGGCACUGGCUGGUCACAUCCACUGAGUAUUGAUCGGUUGGACUUUAGGGAAGAGCCUCCUCCUUCCCAUUCCUUUCUGCCACCUCUUGCGGUCGCACUAGUGUGGAAUUCUCGGGUGUCAAGG
B6: ENSMUSG00000058297.295|Spock2|71:76 (ssRNA)
RNA: GGGAGUUCUACAGUCCGACGAUCGCUUCGAUAUCCGCAUGCUAAAUGAGAGAGAAUGAGAGAGAGAAUACCCGAGGGCCACCCUGAUGCCCAGGAAGAGUGAGGGCAGCCCCCACACACGUGGAAGAGGCUGGGCAGCUAGCUACUGGGGACCUUGUGCUGAGGCUUCCAGGACAAAGCCCCAGUCUGGCUCUCCCCCAGCCUCUCAGGGGCACUGGCUGGUCACAUCCACUGAGUAUUGAUCGGUUGGACUUUAGGGAAGAGCCUCCUCCUUCCCAUUCCUUUCUGCCACCCUGGAAUGGCCCUCUUGCGGUCGCACUAGUGUGGAAUUCUCGGGUGUCAAGG
B7: ENSMUSG00000058297.298|Spock2|53:58 (ssRNA)
RNA: GGGAGUUCUACAGUCCGACGAUCGCUUCGAUAUCCGCAUGCUAAGAGAAUACCCGAGGGCCACCCUGAUGCCCAGGAAGAGUGAGGGCAGCCCCCACACACGUGGAAGAGGCUGGGCAGCUAGCUACUGGGGACCUUGUGCUGAGGCUUCCAGGACAAAGCCCCAGUCUGGCUCUCCCCCAGCCUCUCAGGGGCACUGGCUGGUCACAUCCACUGAGUAUUGAUCGGUUGGACUUUAGGGAAGAGCCUCCUCCUUCCCAUUCCUUUCUGCCACCCUGGAAUGGCCACCUUAAUCGUCAUCUCCCUCUUGCGGUCGCACUAGUGUGGAAUUCUCGGGUGUCAAGG
B8: ENSMUSG00000058297.290|Spock2|101:106 (ssRNA)
RNA: GGGAGUUCUACAGUCCGACGAUCGCUUCGAUAUCCGCAUGCUAAGAGAGAGAGAGAGAGAGAAAGAGAGAGAGAAUGAGAGAGAAUGAGAGAGAGAAUACCCGAGGGCCACCCUGAUGCCCAGGAAGAGUGAGGGCAGCCCCCACACACGUGGAAGAGGCUGGGCAGCUAGCUACUGGGGACCUUGUGCUGAGGCUUCCAGGACAAAGCCCCAGUCUGGCUCUCCCCCAGCCUCUCAGGGGCACUGGCUGGUCACAUCCACUGAGUAUUGAUCGGUUGGACUUUAGGGAAGAGCCUCCUCCUUCUCUUGCGGUCGCACUAGUGUGGAAUUCUCGGGUGUCAAGG
B9: ENSMUSG00000058297.289|Spock2|107:112 (ssRNA)
RNA: GGGAGUUCUACAGUCCGACGAUCGCUUCGAUAUCCGCAUGCUAAGAGAGAGAGAGAGAGAGAGAGAGAAAGAGAGAGAGAAUGAGAGAGAAUGAGAGAGAGAAUACCCGAGGGCCACCCUGAUGCCCAGGAAGAGUGAGGGCAGCCCCCACACACGUGGAAGAGGCUGGGCAGCUAGCUACUGGGGACCUUGUGCUGAGGCUUCCAGGACAAAGCCCCAGUCUGGCUCUCCCCCAGCCUCUCAGGGGCACUGGCUGGUCACAUCCACUGAGUAUUGAUCGGUUGGACUUUAGGGAAGAGCCUCCUCUUGCGGUCGCACUAGUGUGGAAUUCUCGGGUGUCAAGG

Target: TDP-43 (Homo sapiens, UniProt Q13148 1-414)
Assay: RNA Bind-n-Seq with designed 260-mer pool; 25 mM Tris-HCl, 150 mM KCl, 3 mM MgCl2, BSA (printed 500 mg/mL), 20 units/mL SUPERase IN; pH not stated; 500 nM RNA pool, 1 h, 4 C; TDP-43 5, 50, 500 nM; high values mean tight binding
Conditions: protein: recombinant; tags: SBP (GST cleaved off with PreScission; pGEX-GST-SBP)
How it was run: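 For each oligo, R gives binding as its mapped-read-normalized abundance after pulldown divided by its abundance in input. Bead-captured SBP-tagged TDP-43 (5, 50 or 500 nM) was incubated with 500 nM of an in vitro-transcribed 260-nt 3′ UTR oligo pool for 1 h at 4 °C in 25 mM Tris-HCl, 150 mM KCl, 3 mM MgCl2, BSA and SUPERase IN on streptavidin beads. Washed, biotin-eluted RNA was reverse transcribed, PCR-amplified and sequenced.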

Sequence of TDP-43 (Q13148 whole entry): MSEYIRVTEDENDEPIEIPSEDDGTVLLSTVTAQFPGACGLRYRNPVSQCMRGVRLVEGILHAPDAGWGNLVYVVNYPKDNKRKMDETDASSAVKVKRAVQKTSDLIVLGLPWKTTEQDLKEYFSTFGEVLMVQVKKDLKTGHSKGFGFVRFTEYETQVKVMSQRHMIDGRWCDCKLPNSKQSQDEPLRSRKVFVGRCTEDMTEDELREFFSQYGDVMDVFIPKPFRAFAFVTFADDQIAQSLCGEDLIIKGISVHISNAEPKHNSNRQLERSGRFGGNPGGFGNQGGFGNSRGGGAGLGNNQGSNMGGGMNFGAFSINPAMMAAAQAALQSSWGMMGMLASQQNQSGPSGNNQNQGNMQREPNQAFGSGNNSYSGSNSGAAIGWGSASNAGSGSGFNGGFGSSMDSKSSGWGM

Compared with B1, B2 is higher in binding signal: 0.338 R (bound/input frequency ratio) for the first, 7.84 R (bound/input frequency ratio) for the second.

Going from B3 to B4, the binding signal rises from 4.88 R (bound/input frequency ratio) to 7.71 R (bound/input frequency ratio).

First: B5
Second: B6
The binding signal of the first is lower: 3.42 R (bound/input frequency ratio) for the first, 3.59 R (bound/input frequency ratio) for the second.

First: B7
Second: B8
The binding signal of the first is lower: 2.36 R (bound/input frequency ratio) for the first, 8.37 R (bound/input frequency ratio) for the second.

In the case of B9, the binding signal is reported as 7.59 R (bound/input frequency ratio).

— PMC12864922, “TDP-43 directly inhibits mRNA accumulation in neurites through modulation of mRNA stability”
